High-throughput results from PubChem BioAssay.
Most compounds without a hit are left out; they make up all but 5.9% or so of the library.
KB-3-1 tox – KB-3-1 parental cell cytotoxicity | KB-3-1 viability, CellTiter-Glo ATP luminescence, 72 h | Potency, µM (series often up to 46.1 µM), hits mostly cytotoxic | 400,000 tested, 1.4% active | AID 1347075; note: nearly all actives have a fitted effect of over 60% in size
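Here the drug-naive KB-3-1 line serves as comparator for MDR sub-line selectivity; cells received compound titrations, 72 h at 37 °C, then CellTiter-Glo readout.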
TGFb inhibitor – inhibitors of TGF-b signaling; HepG2 CAGA-GFP TGF-b/SMAD3 reporter, GFP fluorescence, 18 h; TGF-beta stimulated, 500 pg/mL final; Potency, µM (series often up to 46.1 µM), actives largely listed as inhibitors; AID 588855; 410,000 tested, 1.2% active; note: nearly all actives have a fitted effect of over 65% in size
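Per well, imaged GFP fluorescence of HEPG2 CAGA-GFP cells gives the signal; cells get compound, then TGF-beta (500 pg/mL final), 18 h at 37 degrees C; %Activity versus -TGF-beta and +DMSO controls.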
ATXN2 expr inh – ATXN2 expression inhibition | HEK-293 ATXN2-luciferase reporter, luminescence, 24 h | Potency, µM (highest dose often 57 µM), hits mostly inhibitors | 360,000 tested, 0.72% active | AID 1745845; note: nearly all actives have a fitted effect of over 55% in size
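qHTS (up to 57 uM final) was run with 24 h compound exposure of reporter cells at 37 °C. Each well was multiplexed: SteadyGlo luminescence measured ATXN2-luciferase expression after a fluorogenic Gly-Phe-AFC viability readout (25 uM final).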
ATXN viability – cell viability loss in ATXN counter-screen. 400,000 tested, 0.49% active. S2 cells (HEK-293 line with an ATXN2-luciferase reporter) viability, CellTiter-Fluor protease fluorescence, 24 h. Potency, µM (highest dose often 56.7 µM), actives largely listed as cytotoxic; note: nearly all actives have a fitted effect of over 40% in size
HepG2 tox – HepG2 cytotoxicity, counter-screen for TGF-b inhibitors; 410,000 tested, 0.76% active; HepG2 CAGA-GFP viability, ATP luminescence, 18 h; Potency, µM (highest dose often 46.1 µM), usual class: cytotoxic
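CellTiter-Glo luminescence gave cytotoxicity after 18 hours at 37 degrees C. The cells were HepG2 CAGA-GFP in 1% FBS DMEM, stimulated with 500 pg/mL TGF-beta after compound addition. %Activity was normalised to no-cell wells (complete cell-killing) and DMSO (no toxicity), and curves were fitted and classified.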
KB-V1 cytotox – KB-V1 MDR subline cytotoxicity; Potency, µM (titrated, usually from 46.1 µM), hits mostly cytotoxic; AID 1347076; 400,000 tested, 3.4% active; KB-V1 MDR cells viability, CellTiter-Glo, 72 h; note: nearly all actives have a fitted effect of over 60% in size
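Luminescent ATP read-out (CellTiter-Glo, 10 min) measures survival of drug-selected KB-V1 MDR cells after 72 h, 37 degrees C compound exposure. Medium: phenol-red-free DMEM, 10% FBS. Values from fitted concentration-response curves.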
Numbers stand for hits; . = inactive; ? = inconclusive; / = no result given. Calls come from the whole dose curve; as a rule, active = well fitted curve in the direction sought with a large enough effect; inconclusive = small, poorly fitted or top-dose-only effect, or another doubt; inactive = no such curve, though single readings can be large; an effect the other way counts as inactive or inconclusive.

SMILES | KB-3-1 tox | TGFb inhibitor | ATXN2 expr inh | ATXN viability | HepG2 tox | KB-V1 cytotox
Cc1cccc(CNC(=O)c2cnn(-c3ncc(C)c(-c4ccc(F)cc4)n3)c2C)n1 | / | / | / | . | / | /
COc1ccc(N(C(=O)COc2ccc(Br)cc2)S(=O)(=O)c2ccc(C)cc2)cc1 | . | . | . | . | . | .
CCOc1ccccc1CNC(=O)CN1C(=O)CCc2cc(S(=O)(=O)N3CCCCC3)ccc21 | . | . | . | . | . | .
O=C(NCc1nnc2n1CCN(Cc1cc3c(cc1Cl)OCO3)CC2)c1cccc(F)c1 | / | / | / | . | / | /
Cc1cc(C)c2c(CC(=O)Nc3nnc(CC(C)C)s3)coc2c1 | . | . | . | . | . | .
N#CC1=C2SCN(c3ccccc3)CN2C(=O)CC1c1cccs1 (stereo not given) | . | . | . | . | . | .
CC(C)(C)c1cc(CCC(=O)NCCc2ccccn2)cc(C(C)(C)C)c1O | . | . | . | . | . | ?
CCOc1ccccc1N(CC(=O)NCCSc1ccccc1)S(=O)(=O)c1ccccc1 | . | ? | ? | ? | . | ?
CC(=O)Nc1ccc2c(c1)CCc1ccccc1-2 | . | . | . | . | . | .
Cc1ccccc1-n1c(SCC(=O)N2CCN(c3ccccc3)CC2)nnc1-c1ccncc1 | . | . | . | ? | . | 3.7µM
Oc1ccccc1-c1cc(C(F)(F)C(F)F)[nH]n1 | . | 11µM | . | . | . | .
CC1CCc2c(sc3nc(C4CC4)nc(N4CCN(C(=O)c5ccco5)CC4)c23)C1 (stereo not given) | ? | ? | ? | ? | 10µM | ?
CC(=O)Nc1ccccc1-c1nc(CNC(=O)c2ccc(C)cc2)c(C)o1 | / | / | / | . | / | /
CCC(C)(C)NC(=O)C(c1cccn1C)N(Cc1ccccc1)C(=O)Cn1nnc2ccccc21 (stereo not given) | . | . | . | . | . | 2.6µM
O=c1[nH]c(CCl)nc2cc(-c3ccc(F)cc3)sc12 | ? | ? | ? | . | 11.2µM | ?
COc1ccc(C2C(=O)N(C3CCCCCC3)CC(=O)N2CCC2=CCCCC2)cc1 (stereo not given) | / | . | / | / | . | /
O=C(c1ccco1)N1CCN(c2nc3c(F)cc(F)cc3s2)CC1 | / | . | / | / | . | /
CCC(C)NC(=O)CCC(=O)N1Cc2ccccc2Oc2ncccc21 (stereo not given) | . | . | . | . | . | ?
CCOC(=O)[C@]12CCC=C1N(Cc1cccc3ccccc13)C(=O)[C@H](CC(=O)NCc1cccs1)C2 | ? | / | . | ? | / | ?
COc1ccc(NC(=O)/C(Cl)=C(/Cl)S(=O)Cc2ccccc2)cn1 (stereo not given) | 5.8µM | 4µM | 2.8µM | 4.5µM | 7.1µM | 8.2µM
CCOC(=O)N1CCN(C(=O)c2ccc(N(Cc3ccccc3)S(C)(=O)=O)cc2)CC1 | . | . | . | . | . | 16µM
COc1ccc2c(-c3ccc(OCCN4CCCCC4)cc3)c(-c3ccccc3OC)sc2c1 | . | ? | ? | / | 13µM | .
COc1ccc(OCc2n(CC(=O)OC3CC(C)CCC3C(C)C)c3ccccc3[n+]2C)cc1 (stereo not given) | 13µM | ? | ? | ? | 14µM | ?
O=C(/C=C/C(Cl)(Cl)Cl)Nc1ccc(Cl)cc1 | ? | ? | ? | ? | 12.6µM | ?
Oc1ccccc1C1CC(c2cccs2)=NC(c2ccc(Cl)cc2)N1 (stereo not given) | ? | 20µM | ? | ? | . | .
CCCCCCCCN1C(=O)[C@H](CC(=O)NCc2cccc(C(F)(F)F)c2)C[C@@]2(C(=O)OC)CC(C)(C)CC=C12 | ? | / | / | / | / | 23µM
Cc1ccc(-n2[nH]c(C)c(/C=N/n3c(C)nc4ccccc4c3=O)c2=O)cc1 | . | . | . | . | 6.3µM | ?
Cc1ccc(NC(=O)C(Cc2ccccc2)NS(=O)(=O)c2cccs2)cc1Cl (stereo not given) | . | . | . | . | . | .
CN(Cc1ccc(-n2cccn2)cc1)C(=O)c1cnn2c1NC(c1ccco1)CC2C(F)(F)F (stereo not given) | ? | ? | . | . | . | 4.6µM
COc1ccc(-c2ccc(C(=O)NCC3Cc4cccc(-c5nc(C)cnc5C)c4O3)o2)cc1 (stereo not given) | / | / | / | . | / | /
